In article PMC5540273 (PLoS ONE, 2017):
Like-named read-outs stand apart in the source and are kept apart here.

Tests used:
Settings in all cases: n = 1
[1] = system: MAP4K4
[2] = system: MAP4K5
[3] = system: MAPKAPK2
[4] = system: MAPKAPK5
[5] = system: MARK1
[6] = system: MARK2
[7] = system: MARK3
[8] = system: MARK4
[9] = system: MAST1
[10] = system: T1, MEK1
T1 construct: gene MAP2K1

[11] = concentration: 1 μM, replicates: in singlicate
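Also: KINOMEscan kinase panel screen.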

Structure (SMILES)	%Inh [1, 11] [%]	%Inh [2, 11] [%]	%Inh [3, 11] [%]	%Inh [4, 11] [%]	%Inh [5, 11] [%]	%Inh [6, 11] [%]	%Inh [7, 11] [%]	%Inh [8, 11] [%]	%Inh [9, 11] [%]	%Inh [10, 11] [%]	%Inh ([1]; 1 µM) [%]	%Inh ([2]; 1 µM) [%]	%Inh ([3]; 1 µM) [%]	%Inh ([4]; 1 µM) [%]	%Inh ([5]; 1 µM) [%]	%Inh ([6]; 1 µM) [%]	%Inh ([7]; 1 µM) [%]	%Inh ([8]; 1 µM) [%]	%Inh ([9]; 1 µM) [%]	%Inh ([10]; 1 µM) [%]
COc1cccc(NC(=O)NC2CCN(c3ccnc(Nc4ccc(F)cc4)n3)C2)c1 (stereo not drawn) [GSK1379721]	83	96.7	0	0	0	0	9	0	17	31	–	–	–	–	–	–	–	–	–	–
Clc1cc(Cl)cc(Nc2ccnc(Nc3cc(Cl)cc(Cl)c3)n2)c1 [GSK175726]	0	0	0	0	0	16	0	0	0	0	–	–	–	–	–	–	–	–	–	–
Cn1ccc2ncnc(Oc3ccc(NC(=O)Nc4ccccc4)cc3)c21	0	0	0	0	11	0	50	10	18	0	–	–	–	–	–	–	–	–	–	–
Nc1nc(-c2nccs2)c(-c2ccnc3ccccc23)s1 [GW693542]	4	0	28	0	0	0	0	1	0	0	–	–	–	–	–	–	–	–	–	–
COc1ccccc1-c1ccc2c(NC(=O)C3CC3)n[nH]c2n1 [SB-711239]	25	26	27	2	0	0	0	0	26	0	–	–	–	–	–	–	–	–	–	–
O=C(Nc1ccc2c(c1)OCO2)NC1CCN(c2ccnc(Nc3ccc(F)cc3)n2)C1 (stereo not drawn) [GSK1379724]	8	0	5	0	0	0	0	0	0	0	–	–	–	–	–	–	–	–	–	–
COc1ccc(Nc2nccc(-c3cccc(NC(=O)c4cc5cc(F)ccc5[nH]4)c3)n2)cc1 [GSK1229782]	22	7	0	0	9	19	0	21	20	0	–	–	–	–	–	–	–	–	–	–
Cc1nnc(-c2ccc3occ(-c4ccc(S(C)=O)cc4)c3c2)[nH]1 (stereo not drawn)	0	0	0	20	21	22	0	19	7	8	–	–	–	–	–	–	–	–	–	–
CC1=C(C(=O)Nc2cc3cn[nH]c3cc2F)C(c2ccc(C(F)(F)F)cc2)CC(=O)N1 (stereo not drawn) [GSK429286]	59	75	21	0	0	0	0	0	0	0	–	–	–	–	–	–	–	–	–	–
CS(=O)(=O)c1ccc(-c2nc3n(c2-c2ccncc2)CCC3)cc1 [SKF-105942]	0	0	36	0	0	0	0	0	0	0	–	–	–	–	–	–	–	–	–	–
COc1ccc(Nc2nccc(NCCNC(=O)Nc3ccccc3F)n2)cc1 [GSK1379901]	0	0	25	0	0	0	0	11	0	0	–	–	–	–	–	–	–	–	–	–
CCn1c(-c2ccccn2)nc2cnccc21 [SB-736398]	0	1	21	0	0	0	3	8	47	0	–	–	–	–	–	–	–	–	–	–
COC(=O)c1c(-c2ccccc2)c2cc(C(=O)O)ccc2c(=O)n1Cc1ccccc1	0	7	3	0	0	3	0	0	0	0	–	–	–	–	–	–	–	–	–	–
Fc1cccc(COc2nnc(-c3ccc4c(c3)CCO4)o2)c1	0	0	0	11	14	24	0	24	21	5	–	–	–	–	–	–	–	–	–	–
CN1C(=O)C(Nc2ccc(Cl)c(C(=O)O)c2)=C(c2ccc(Cl)cc2)C1=O [SB-404290]	0	0	23	12	0	27	0	13	42	0	–	–	–	–	–	–	–	–	–	–
COc1cc2ncn(-c3cc(OCC4CCCO4)c(C(N)=O)s3)c2cc1OC (stereo not drawn) [GSK204607]	6	4	0	0	0	0	0	0	2	24	–	–	–	–	–	–	–	–	–	–
Cn1ccc2ncnc(Oc3ccc(Nc4nc5ccccc5[nH]4)cc3)c21	0	0	0	0	0	9	0	13	0	0	–	–	–	–	–	–	–	–	–	–
Cc1cccc(-c2nc(-c3ccc(S(C)(=O)=O)cc3)sc2-c2ccnc(NCCc3ccccc3)c2)c1	0	0	0	0	0	11	0	0	0	0	–	–	–	–	–	–	–	–	–	–

Structure (SMILES)	%Inh [1, 11] [%]	%Inh [2, 11] [%]	%Inh [3, 11] [%]	%Inh [4, 11] [%]	%Inh [5, 11] [%]	%Inh [6, 11] [%]	%Inh [7, 11] [%]	%Inh [8, 11] [%]	%Inh [9, 11] [%]	%Inh [10, 11] [%]	%Inh ([1]; 1 µM) [%]	%Inh ([2]; 1 µM) [%]	%Inh ([3]; 1 µM) [%]	%Inh ([4]; 1 µM) [%]	%Inh ([5]; 1 µM) [%]	%Inh ([6]; 1 µM) [%]	%Inh ([7]; 1 µM) [%]	%Inh ([8]; 1 µM) [%]	%Inh ([9]; 1 µM) [%]	%Inh ([10]; 1 µM) [%]
COc1cccc(-c2cc(-c3c[nH]nc3-c3ccccn3)ccn2)c1 [GW680338]	40	1	0	1	0	12	0	0	0	16	–	–	–	–	–	–	–	–	–	–
Fc1cc(Cl)ccc1Nc1ccnc2cc(I)ccc12 [GW551191]	28	0	19	0	0	0	11	0	0	0	–	–	–	–	–	–	–	–	–	–
Cc1ccc(NC(=O)Nc2cccc(C(F)(F)F)c2)cc1 [GSK955403]	–	–	–	–	–	–	–	–	–	–	0	0	0	0	0	0	0	4	21	5
NC(=O)c1nnc2ccccc2c1N	12	11	0	0	12	0	0	19	1	40	–	–	–	–	–	–	–	–	–	–
CCn1c(-c2cccnc2O)nc2cnccc21 [SB-736715]	0	0	16	0	0	15	0	0	13	0	–	–	–	–	–	–	–	–	–	–
COc1cc2nccc(Nc3ccc(NC(=O)c4ccc(C)cc4)c(O)c3)c2cc1OC.Cl [GW440132]	0	3	8	0	0	0	0	14	0	8	–	–	–	–	–	–	–	–	–	–
Cc1cccc(-c2cc(Nc3ccncc3)c3ccccc3n2)n1 [GSK223675]	0	0	13	0	0	0	0	0	0	0	–	–	–	–	–	–	–	–	–	–
Cc1ccccc1-n1cnc2c(N)ncnc21 [SKF-97510]	0	0	0	0	0	0	0	0	12	0	–	–	–	–	–	–	–	–	–	–
COc1ccc2nc(-c3cccc(C)n3)nc(Nc3ccncc3)c2c1 [GSK204919]	0	0	17	0	0	0	0	0	0	0	–	–	–	–	–	–	–	–	–	–
CS(=O)(=O)c1ccc(-c2c(-c3ncn[nH]3)sc(N3CCOCC3)c2C#N)cc1	0	0	0	0	26	10	0	24	21	2	–	–	–	–	–	–	–	–	–	–
COc1ccccc1CNC(=O)c1cc(C(=O)c2ccccc2C)c[nH]1 [GSK364507]	6	0	26	0	89	0	0	50	0	0	–	–	–	–	–	–	–	–	–	–
Cl.NC(=O)c1cccc(Nc2nccc(Nc3ccc(Oc4cccc(Cl)c4)c(Cl)c3)n2)c1 [GW659008]	18	33	8	0	13	0	0	24	5	0	–	–	–	–	–	–	–	–	–	–
Cc1c(O)cccc1Nc1ccnc2ccc(C(F)(F)F)cc12.Cl [GW466413]	0	0	8	0	0	0	0	2	0	0	–	–	–	–	–	–	–	–	–	–
Cl.c1ccc(-c2n[nH]cc2-c2ccnc(-c3ccc(CN4CCOCC4)cc3)c2)nc1 [GW776245]	0	0	13	0	0	6	1	28	0	14	–	–	–	–	–	–	–	–	–	–
Nc1ncnc2[nH]c(-c3ccccc3)nc12 [AH5015]	4	0	12	0	0	0	0	0	0	0	–	–	–	–	–	–	–	–	–	–
O=C(Nc1n[nH]c2nc(-c3nccs3)c(Br)cc12)C1CCCC1 [SB-742609]	2	4	22	0	0	0	0	0	0	0	–	–	–	–	–	–	–	–	–	–
COc1cc2ncnc(Nc3ccc4nc(-c5ccccc5)[nH]c4c3)c2cc1OC.Cl [GW282450]	0	0	24	0	0	0	0	0	0	0	–	–	–	–	–	–	–	–	–	–
Cc1ccc(NC(=O)Nc2cccc(Cl)c2)cc1-c1ccc(C(=O)Nc2ccncc2)cc1 [GSK1398468]	0	0	0	0	26	0	0	12	0	100	–	–	–	–	–	–	–	–	–	–
